Results reported in PubChem BioAssay AID504692 (The Scripps Research Institute Molecular Screening Center, 2011).
The whole screen tested about 340,000 compounds, of which about 2,000 (0.59%) were called active. The list comes from a sample in which actives are over-represented; it also holds similar structures and randomly drawn compounds. Values without a mark were called inactive. Rule as the data show it: active = activation mostly above about 9.5% (no sharp cut-off); inactive = mostly below about 7.6%.

target: 5-hydroxytryptamine receptor 5A (Homo sapiens) (UniProt P47898); assay: HTR5A agonists in luminescence cell assay, primary screen, counter-screen for OPRM1-OPRD1 heterodimer agonist project, full-deck HTS (AID 504692); settings: cell-based, at 9.3 µM, active compounds read high;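 also: 0% = cells with vehicle only and 100% = reference agonist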
Sequence (P47898 whole entry, looked up): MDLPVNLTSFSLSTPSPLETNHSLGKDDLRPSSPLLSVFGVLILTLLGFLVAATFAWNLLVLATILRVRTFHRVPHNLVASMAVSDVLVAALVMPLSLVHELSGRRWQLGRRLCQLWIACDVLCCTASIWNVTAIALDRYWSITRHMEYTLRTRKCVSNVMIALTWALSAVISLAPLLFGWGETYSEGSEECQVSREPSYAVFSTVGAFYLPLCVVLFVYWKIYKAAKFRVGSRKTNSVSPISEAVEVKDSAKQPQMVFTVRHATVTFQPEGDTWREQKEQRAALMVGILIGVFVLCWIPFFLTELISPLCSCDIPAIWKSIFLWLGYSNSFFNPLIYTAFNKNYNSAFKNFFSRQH

COc1ccc2oc(=O)cc(-c3cc4ccccc4o3)c2c1 was tested, and the activation was 10.7% (active).
For COc1ccc(/C=C(\C#N)c2c[nH]c3ccccc23)cc1, the activation was 19.6% (active).
CN(CCC(=O)Nc1cc(S(=O)(=O)N(C)C)ccc1Cl)CC(=O)Nc1ccc(F)cc1 was tested, and the activation was 11.8% (active).
In the case of O=C(/C=C/c1cccc(C(F)(F)F)c1)N1CCN(c2ccccn2)CC1, the activation is reported as 10.6% (active).
COC(=O)c1cc(S(=O)(=O)N2CCN(c3cc(C)ccc3C)CC2)c[nH]1 was tested, and the activation was 14.8% (active).
With O=C(CCCCCn1c(=O)[nH]c2ccccc2c1=O)NCCc1c[nH]c2ccccc12 the activation was 12.7% (active).
In the case of CCOC(=O)[C@H]1CCC[C@@H](NS(=O)(=O)c2ccc(NC(C)=O)cc2)C1, the activation is reported as 12.5% (active).
CC(C)CC(=O)N/C(N)=N/c1nc2ccccc2s1 was tested, and the activation was 22% (active).
With CCOC(=O)c1c(-c2ccc(-c3ccccc3)cc2)csc1NC(=O)CCC(=O)O the activation was 9.5% (active).
O=C(NCc1cccs1)c1cc(-c2ccccn2)nc2ccc(Br)cc12 was tested, and the activation was 12.8% (active).
Cc1oc2c(F)c(F)c(F)c(F)c2c1S(=O)(=O)Nc1cccc(C(F)(F)F)c1 was tested, and the activation was 16.5% (active).
With COc1ccccc1S(=O)(=O)NCc1ccc(C(=O)N(C)Cc2ccc(F)cc2)cc1 the activation was 16.9% (active).
C/C(=N\NS(=O)(=O)c1cccc([N+](=O)[O-])c1)c1cc2ccccc2o1 was tested, and the activation was 11.2% (active).
With Cc1ccc(NC(=S)NC(NC(=O)Cc2cccc3ccccc23)C(Cl)(Cl)Cl)cc1 (stereo unspecified) the activation was 26.7% (active).
With CCc1cc2c(N3CCN(c4nnc(CC)s4)CC3)ncnc2s1 the activation was 10.4% (active).
With CC(=O)COc1ccc2c(-c3ccccc3)cc(=O)oc2c1 the activation was 15.1% (active).
COc1cc(SC#N)ccc1N=Cc1c(C)[nH]n(-c2ccc(C)cc2)c1=O was tested, and the activation was 11.4% (active).
For COc1cccc(/C=N/NC(=O)c2[nH]nc3c2CCc2ccccc2-3)c1O, the activation was 18.3% (active).
With COc1ccc(C(=O)Nc2cccc(NC(=O)c3ccc(OC)cc3OC)n2)c(OC)c1 the activation was 13.4% (active).

First: COc1cccc2cc(-c3cc(=O)oc4cc(C)c(O)cc34)oc12
Second: COc1ccc(Nc2cc(=O)oc3ccccc23)cc1
The activation of the first is lower: 1.11% for the first, 2.95% for the second.

Going from COc1ccc(C2C(C(C)=O)=C(O)C(=O)N2CCc2c[nH]c3ccccc23)cc1 (stereo unspecified) to COc1ccc(-c2cc(=O)oc3cc(OCC(=O)N[C@@H](Cc4c[nH]c5ccccc45)C(=O)O)ccc23)cc1, the activation falls from 1.98% to -4.61%.

Going from COc1cccc(-n2c(SCC(=O)c3c[nH]c4ccccc34)nc3ccccc3c2=O)c1 to O=C(CCc1c[nH]c2ccccc12)NCCOc1ccccc1, the activation rises from -2.91% to 0.78%.

First: Cc1cc(C(=O)NNS(=O)(=O)c2ccccc2C(F)(F)F)nn1C(C)(C)C
Second: O=C(CNS(=O)(=O)c1cccc(C(F)(F)F)c1)Nc1ccccc1F
The activation of the first is lower: -2.85% for the first, -1.06% for the second.

Going from Cc1cccc(C)c1NC(=O)Nc1ccccc1-n1ccnc1 to Cc1cccc(N2Cc3ccccc3C2=NC(=O)c2ccc(Cl)nc2)c1, the activation falls from 2.52% to 2.14%.

Compared with NNC(=O)c1ccc(COCC(F)(F)C(F)F)cc1, CCOC(=O)C1C(c2ccc(O)cc2)NC(=O)NC1(O)C(F)(F)F (stereo unspecified) is lower in activation: 8.26% for the first, 3.08% for the second.

First: Cc1ccc(C(=O)NC2CCN(C(=O)Nc3ccc(F)cc3)CC2)cc1
Second: CN(CC(=O)Nc1ccc(F)cc1)CC(=O)Nc1ccc(Cl)c(S(=O)(=O)N2CCOCC2)c1
The activation of the first is lower: 4.38% for the first, 5.23% for the second.

First: CN(CC(=O)Nc1ccc(S(=O)(=O)N2CCCC2)cc1)Cc1ccc(Cl)c(Cl)c1
Second: COc1ccc(C(=O)NCc2ccc(Cl)cc2)cc1S(=O)(=O)N1CCCC1
The activation of the first is lower: -1.38% for the first, -0.47% for the second.

Going from O=C(Nc1cccc(F)c1)[C@@H]1CCCN1 to Cc1cc(C(=O)OC(C)C(=O)Nc2cccc(S(=O)(=O)N3CCOCC3)c2)c(C)o1 (stereo unspecified), the activation rises from 0.12% to 1.13%.

Going from COc1ccc(C(=O)C2CCCN(C(=O)c3ccc(OC)o3)C2)c(C)c1 (stereo unspecified) to COc1ccc(C(=O)NC(C)CCc2ccccc2)c(OC)c1 (stereo unspecified), the activation rises from -0.4% to 3.2%.

First: O=C(C(Cl)Cl)N1CCN(c2ccccn2)CC1
Second: O=C(Cc1ccc(Br)cc1)N1CCN(c2ccccn2)CC1
The activation of the first is lower: -2.12% for the first, 0.82% for the second.

First: Cc1cccc(N2CCN(C(=O)CCS(=O)(=O)c3ccc4c(c3)NC(=O)C(C)S4)CC2)c1C (stereo unspecified)
Second: Cc1ccc(C)c(N2CCN(S(=O)(=O)c3ccc4c(c3)oc(=O)n4C)CC2)c1
The activation of the first is higher: 2.41% for the first, 0.11% for the second.

Compared with Cc1ccc(C)c(N2CCN(S(=O)(=O)c3c(C)[nH]c(C)c3C(=O)N3CCCC3)CC2)c1, COc1ccccc1NS(=O)(=O)c1ccc(C(=O)N2CCN(c3ccccc3O)CC2)cc1 is lower in activation: 0.83% for the first, -0.27% for the second.

First: OCCC1CN(Cc2cccc(OC3CCCC3)c2)CCN1Cc1ccsc1 (stereo unspecified)
Second: CC(C)CCN1CCN(Cc2ccc(C(F)(F)F)cc2)CC1CCO (stereo unspecified)
The activation of the first is higher: 0.37% for the first, -0.94% for the second.

Going from CCN(CC)CCNC(=O)CCCCCn1c(=O)[nH]c2cc(C(=O)OC)ccc2c1=O to CCOc1ccc2[nH]c(=O)c(CN(CCCO)C(C)=O)cc2c1, the activation rises from 1.57% to 4.2%.

Compared with O=C1CC(Cc2ccc(Cl)cc2)C(=O)N1c1cc(Cl)ccn1 (stereo unspecified), COC(=O)c1sccc1NC(=O)CSc1ccccc1NS(=O)(=O)c1cc(Cl)ccc1Cl is higher in activation: 5.44% for the first, 8.27% for the second.

Compared with CC(=O)Nc1ccc(S(=O)(=O)NC(C)C(=O)OCC(=O)NC2CCCC2)cc1 (stereo unspecified), CC(=O)Nc1ccc(S(=O)(=O)NC2Cc3ccccc3C2)cc1 is higher in activation: 3.96% for the first, 4.91% for the second.

First: Cc1cccc(OC(=O)c2sc3ncn(C)c(=O)c3c2C)c1
Second: CCOC(=O)c1c(-c2ccc(C)cc2C)csc1NC(=O)CSc1nnnn1C
The activation of the first is lower: -4.42% for the first, 0.24% for the second.

Compared with CCOc1ccc(CCNC(=O)CCc2nnc3ccc(N4CCCC4)nn23)cc1OCC, COc1cccc(OC)c1C(=O)N1CCN(Cc2cccnc2)CC1 is higher in activation: -0.94% for the first, 3.95% for the second.

First: CCC(C)C(N=C1NS(=O)(=O)c2ccccc21)C(=O)N1CCC(C)CC1 (stereo unspecified)
Second: CCOC(=O)C1CCCN(S(=O)(=O)c2ccc(-n3cnnn3)c(C)c2)C1 (stereo unspecified)
The activation of the first is lower: -4.84% for the first, 1.69% for the second.

Compared with O=C(CCC(=O)c1cccs1)Nc1nc2ccccc2s1, CCc1cc2c(NC(Cc3ccccc3)C(=O)O)ncnc2s1 (stereo unspecified) is lower in activation: 6.03% for the first, -3.53% for the second.

Compared with CC(C)CC(=O)NC(=S)NCc1ccccc1, Cc1ccc(CNC(=O)[C@@H](NC(=O)Cc2ccccc2)C(C)C)cc1 is lower in activation: -0.72% for the first, -1.89% for the second.

First: O=C(NCc1ccccc1)C(=O)NCC1OCCN1S(=O)(=O)c1ccc(Br)cc1 (stereo unspecified)
Second: COc1ccc(S(=O)(=O)N2CCOC2CNC(=O)C(=O)NCc2ccncc2)cc1OC (stereo unspecified)
The activation of the first is higher: 5.82% for the first, 1.9% for the second.

Compared with CCOC(=O)c1c(-c2cccc(C)c2)csc1NC(=O)c1c(-c2ccccc2)noc1C, O=C(NCC(c1cccs1)N1CCOCC1)c1cc(-c2ccccn2)nc2ccccc12 (stereo unspecified) is higher in activation: -1.55% for the first, 1.25% for the second.

Compared with O=C(NCc1ccco1)/C(=C\c1cccc([N+](=O)[O-])c1)NC(=O)c1ccco1, COc1ccc(CCNS(=O)(=O)c2cccc([N+](=O)[O-])c2)cc1 is higher in activation: 0.85% for the first, 9% for the second.

Going from O=C(CSc1nncn1-c1cccnc1)N1CCOCC1 to Nn1c(SCC(=O)Nc2nccs2)nnc1-c1ccco1, the activation rises from 1.54% to 2.08%.

Compared with Cc1ccc(C(=O)Nc2ccc3c(c2)OCCO3)cc1S(=O)(=O)N1CCOCC1, Cc1noc(C)c1S(=O)(=O)Nc1cc(C(F)(F)F)ccc1N1CCOCC1 is lower in activation: 0.67% for the first, -0.69% for the second.

Going from O=C(Nc1ccncc1)c1cc(-c2ccccn2)nc2ccc(Br)cc12 to COc1ccc(/C=N/NC(=O)c2ccncc2)cc1CN1CCCc2ccccc21, the activation rises from -4.88% to 1.74%.

Compared with CCOC(=O)CSc1nc2ccc(C)cc2n2cnnc12, C=C(C)CSc1nnc(-c2ccc(C)cc2)n1N is higher in activation: -0.67% for the first, -0.48% for the second.

First: COc1ccc(S(=O)(=O)NCc2ccc(C(=O)N(C)Cc3ccco3)cc2)cc1
Second: O=C(NCCS(=O)(=O)NCc1ccc(F)cc1)c1ccccc1
The activation of the first is higher: 6.7% for the first, -3.96% for the second.

Compared with Cc1cc(S(=O)(=O)NC2CCCCC2)ccc1OCC(=O)NCc1cccnc1, CCc1cc2c(NC3CCCC3)ncnc2s1 is lower in activation: 7.03% for the first, 0.57% for the second.

Compared with CC(C=Cc1ccccc1)=NNS(=O)(=O)c1ccc([N+](=O)[O-])cc1, CC(=O)Nc1ccc(S(=O)(=O)N2CCn3cccc3C2C)cc1 (stereo unspecified) is lower in activation: 2.51% for the first, -2.82% for the second.

First: CC(C)(C)C(=O)NC(NC(=S)Nc1ccc(S(N)(=O)=O)cc1)C(Cl)(Cl)Cl (stereo unspecified)
Second: Cc1ccc(C(=O)N2CC(=O)Nc3ccccc32)o1
The activation of the first is higher: 3.71% for the first, -6.07% for the second.

Going from C=CCOC(=O)C1=C[C@@H](c2ccc3c(c2)OCO3)C[C@@H](OCCCCO)O1 to COc1cccc(CNCc2ccc3c(c2)OCO3)c1, the activation rises from -2.46% to 9.7%.

Compared with COc1ccc(-c2cc(=O)oc3cc(OCC(=O)N(C)C4CCS(=O)(=O)C4)ccc23)cc1 (stereo unspecified), CCOc1ccc2[nH]c(C(=O)N/N=C/c3cccc(OC)c3OC)cc2c1 is higher in activation: 3.71% for the first, 4.96% for the second.

Compared with C[C@@H](CN1CCC[C@H]1CN1C(N)=NC[C@@H]1Cc1ccccc1)N1C[C@@H](Cc2ccccc2)N(CCCC2CCCC2)C1=N, COc1ccc(C(=O)NC2=NCCS2)c(OC)c1 is higher in activation: -7.1% for the first, 4.66% for the second.
